The values that follow come from PubChem BioAssay (NCATS).

Test [1] in a line: OV-KATE Cancer Cell Toxicity qHTS against the NCATS CANVASS Library (AID 1347345). Further: potency means the concentration at half of the fitted maximal effect. The gist of the method:
(§1)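 Viability read-out: CellTiter-Glo luminescence after 72 h compound exposure at 37 °C/5% CO2. Cells plated at 1000/well, 4 h pre-incubation; 11-point titration. Bortezomib served as control.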
Background: Quantitative high-throughput screening tests each substance at several concentrations.

A short description of test [2]: U-118MG Cancer Cell Toxicity qHTS against the NCATS CANVASS Library (AID 1347351). Further: potency means the concentration at half of the fitted maximal effect. The gist of the method:
as §1

The nature of test [3]: COV-362 Cancer Cell Toxicity qHTS against the NCATS CANVASS Library (AID 1347352). Further: potency means the concentration at half of the fitted maximal effect. Summed up:
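qHTS cytotoxicity: compounds tested in 11 concentrations on 1000 seeded cells per well over 72 h; bortezomib served as control; signal from CellTiter-Glo luminescence.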

Test [4] can be described thus: HPAF-II 24hr Apoptosis Induction qHTS against the NCATS CANVASS Library (AID 1347356). The gist of the method: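 Apoptosis induction in HPAF-II pancreatic cancer cells is measured as caspase-3/7 luminescence after a 24-hour exposure to compounds.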
A short description of test [5]: HPAF-II 12hr Apoptosis Induction qHTS against the NCATS CANVASS Library (AID 1347358). Further: potency means the concentration at half of the fitted maximal effect. The gist of the method:
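Apoptosis in HPAF-II pancreatic cancer cells is scored as caspase 3/7 luminescence following a 12-hour exposure to an 11-point compound series.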

Test [6] can be described thus: HEK293 24hr Apoptosis Induction qHTS against the NCATS CANVASS Library (AID 1347359). Further: potency means the concentration at half of the fitted maximal effect. The gist of the method:
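Caspase-3/7 activation measured as luminescence from the DEVD-based Caspase-Glo reagent, 15 min at room temperature, following 24-hour compound treatment of HEK293 cells.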

A short description of test [7]: HPAF-II 18hr Apoptosis Induction qHTS against the NCATS CANVASS Library (AID 1347360). Further: potency means the concentration at half of the fitted maximal effect. Summed up:
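Caspase-3/7 activation was measured with luminescent Caspase-Glo 3/7 reagent (15 min, RT) in HPAF-II cancer cells (500 cells/well). Before detection, cells had been treated for 18 h at 37 C with compounds (11 points).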

Test [8] can be described thus: HEK293 12hr Apoptosis Induction qHTS against the NCATS CANVASS Library (AID 1347361). Further: potency means the concentration at half of the fitted maximal effect. Summed up:
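HEK293 cells (500/well, DMEM + 10% FBS) were exposed to natural products across an 11-point series for 12 hours at 37 degrees C. Caspase-3/7 activity was then measured with DEVD luciferase luminescence after 15 min at room temperature.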

Test [9] has as its target Luciferin 4-monooxygenase (Photinus pyralis) (UniProt P08659). As to the kind of experiment: Firefly luciferase counterscreen qHTS: Assay Interference Panel against the NCATS CANVASS Library (AID 1347363). Further: series mostly up to about 57 µM. Summed up:
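Luminescence inhibition readout: compounds (11-point qHTS) sat 15 min at room temperature with substrate mix (0.013 mM luciferin and ATP), then firefly luciferase was added and signal read 5 min later.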
(The purpose of a counterscreen is to sort out artefacts and off-target activity.)

A short description of test [10]: KB-3-1 Cancer Cell Toxicity qHTS against the NCATS CANVASS Library (AID 1347366). Further: nearly all actives have a fitted effect of over 75% in size. Further: potency means the concentration at half of the fitted maximal effect. Summed up: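 CellTiter-Glo luminescence measured viability after 72 h at 37C. KB-3-1 cells were seeded at 500 per well in DMEM/10% FBS.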
Test [11] in a line: qHTS for ATAD5 Agonist screened against the NCATS CANVASS Library (AID 1347367).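 Further: luciferase reporter driven by ATAD5 which rises upon DNA damage.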 The gist of the method:
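Genotoxicity via ATAD5-luciferase luminescence after 16 h compound exposure (11-point series) at 37C in HEK293T-ATAD5 cells. CellTiter-Fluor viability read precedes the luminescence read; MMS serves as positive control.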

Test [12] is described as follows: MCF7 Cancer Cell Toxicity qHTS against the NCATS CANVASS Library (AID 1347369). Further: potency means the concentration at half of the fitted maximal effect. Summed up:
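Cytotoxicity was measured as CellTiterGlo luminescence (ATP) after 72 h at 37 °C. The cells were MCF7 at 500 per well, with an 11-point compound concentration series.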

A short description of test [13]: J3T Cancer Cell Toxicity qHTS against the NCATS CANVASS Library (AID 1347371). Further: potency means the concentration at half of the fitted maximal effect. Summed up: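 Viability of the J3T glioma line from dog is scored by ATP luminescence after a 72 hr incubation with natural products.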
In test [14] the target is Nuclear receptor subfamily 1 group I member 3 (Homo sapiens) (UniProt Q14994). As to the kind of experiment: qHTS for Constitutive Androstane Receptor (CAR) Antagonist screened against the NCATS CANVASS Library (AID 1347372). Further: potency means the concentration at half of the fitted maximal effect. The gist of the method: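 HepG2-CYP2B6-hCAR double-stable cells plated, 4hr attach; cpd pin-transferred; CITCO 50 nM final; 24hr 37C/5% CO2; CellTiter-Fluor 1hr (fluorescence), then ONE-Glo luminescence.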

Test [15] has the same target. As to the kind of experiment: qHTS for Constitutive Androstane Receptor (CAR) Agonist screened against the NCATS CANVASS Library (AID 1347373).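 Further: every well also contained 1.5 µM PK11195 alongside the test compound.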 Summed up: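 CAR agonism is scored as CYP2B6-promoter luciferase induction in a double-stable transfected HepG2 line, where 1.5uM PK11195 is included in each well. Compounds were tested over a 24hr exposure.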
Test [16] is described as follows: qHTS for H2AX Agonists against the NCATS CANVASS Library (AID 1347378). Further: potency means the concentration at half of the fitted maximal effect. The gist of the method:
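Phospho-H2AX (S139) in CHO-K1 lysates measured by HTRF, reported as 665/615 nm emission ratio after 24 hr antibody incubation at room temperature. Cells were first treated with a compound series for 3 hr at 37C (0.76% DMSO final).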

Test [17] is described as follows: qHTS for Inflammasome Signaling Inhibitors: IL-1-beta AlphaLISA screen against the NCATS CANVASS Library (AID 1347379).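 Further: human THP-1 cells primed with LPS then triggered with ATP.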 Summed up:
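Human THP-1 cells were pretreated 1 hr at 37 °C with compounds (up to 57.5 uM final), then stimulated with LPS (250 ng/mL final) and ATP (1.25 mM final). Secreted IL-1B was read by AlphaLISA after 16 hr.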

Test [18] is described as follows: Inflammasome Signaling qHTS Counterscreen: IL-1-beta AlphaLISA counterscreen against the NCATS CANVASS Library (AID 1347381).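 Further: cell-free check with purified IL-1β in medium and no THP-1 cells; series mostly up to about 57 µM.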 The gist of the method: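 To flag interference with the AlphaLISA read-out, a known amount of purified IL-1-beta (4 pg) replaced cell supernatant. Detection used anti-IL-1-beta acceptor beads, biotinylated antibody and streptavidin donor beads at room temperature.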

A short description of test [19]: Viability qHTS for inhibitors of the SERCaMP assay screened against the NCATS CANVASS Library (AID 1347400). Further: nearly all actives have a fitted effect of over 70% in size. Further: potency means the concentration at half of the fitted maximal effect. The gist of the method: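 Cytotoxicity counter-screen: ATP content (CellTiter-Glo luminescence) of SH-SY5Y-GLuc SERCaMP MJH297 cells after 48 h at 37C with compounds in an 11-point qHTS series.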
Test [20] in a line: 10-beta competent E. coli microbial cell viability qHTS against the NCATS CANVASS Library (AID 1347376). Further: series mostly up to about 46 µM. The gist of the method:
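Cytotoxicity toward competent E. coli is scored from cellular ATP content via BacTiter-Glo luminescence following overnight compound exposure at 37C, 5% CO2.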

A number with no mark means an inactive call. Results filed as inconclusive are left out. The source made the active and inactive calls. The call rests on the fitted dose curve; in most records, active means well fitted curve in the direction sought with a large enough effect; inconclusive means small, poorly fitted or top-dose-only effect, or another doubt; inactive means no such curve, though single readings can be large; an effect the other way counts as inactive or inconclusive.

Nuclear receptor subfamily 1 group I member 3 (Homo sapiens), sequence (Q14994 whole entry, looked up): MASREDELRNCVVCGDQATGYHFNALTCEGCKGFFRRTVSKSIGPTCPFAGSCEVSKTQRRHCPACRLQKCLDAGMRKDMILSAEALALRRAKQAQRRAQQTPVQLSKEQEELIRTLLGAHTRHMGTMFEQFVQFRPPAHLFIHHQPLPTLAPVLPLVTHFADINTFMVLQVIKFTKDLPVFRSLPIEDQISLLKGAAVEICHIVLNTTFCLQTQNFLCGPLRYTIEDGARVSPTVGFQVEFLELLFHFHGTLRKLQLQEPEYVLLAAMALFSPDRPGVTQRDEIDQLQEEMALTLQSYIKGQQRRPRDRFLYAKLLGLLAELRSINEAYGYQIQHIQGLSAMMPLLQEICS
Luciferin 4-monooxygenase (Photinus pyralis), sequence (P08659 whole entry, looked up): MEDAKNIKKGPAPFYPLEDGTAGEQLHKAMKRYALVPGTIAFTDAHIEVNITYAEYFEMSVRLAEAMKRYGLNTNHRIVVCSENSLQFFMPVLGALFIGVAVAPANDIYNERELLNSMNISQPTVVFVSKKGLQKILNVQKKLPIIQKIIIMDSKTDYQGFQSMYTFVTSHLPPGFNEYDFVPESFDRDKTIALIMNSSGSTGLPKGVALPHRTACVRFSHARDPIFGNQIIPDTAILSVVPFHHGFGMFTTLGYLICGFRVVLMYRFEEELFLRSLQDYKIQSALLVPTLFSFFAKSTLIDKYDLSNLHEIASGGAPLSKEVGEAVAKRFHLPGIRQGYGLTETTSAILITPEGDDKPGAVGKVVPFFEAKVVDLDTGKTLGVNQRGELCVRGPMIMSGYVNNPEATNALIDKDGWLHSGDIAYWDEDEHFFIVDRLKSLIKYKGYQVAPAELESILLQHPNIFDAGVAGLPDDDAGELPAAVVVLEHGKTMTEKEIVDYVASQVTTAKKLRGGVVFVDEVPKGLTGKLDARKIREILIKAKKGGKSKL

With `COC1C(O)C(OC(N)=O)C(Oc2ccc3c(O)c(NC(=O)c4ccc(O)c(CC=C(C)C)c4)c(=O)oc3c2C)OC1(C)C` (centres undefined), the Potency entry in test [1], in test [2], in test [3], in test [5], in test [6] and in [7] was “inactive” in each case. Further, the Potency entry in [8], in [9], in test [10], in test [11], in test [12] and in [13] was “inactive” throughout. The Potency entry in [14], in test [16], in test [17] and in test [19] was “inactive” each time. The result in test [4], in test [15] and in [18] was inactive.
For `CC(C)(Br)[C@@H](Cl)C[C@H](Br)[C@](C)(Cl)/C=C/Br`, the Potency in [1] was 23.6 µM (active); in [2], 18.8 µM (active). Besides, the molecule was called inactive in [4], in test [15], in test [20] and in test [18]. The Potency result in [5], in test [6], in test [7], in test [8], in [9] and in test [10] was “inactive” throughout. Besides, the Potency entry in test [11], in [12], in [13], in test [14] and in test [16] was “inactive” each time.
As for `C/C=C1/CC[C@@H]2c3[nH]c4ccccc4c3CCN2C1`, the Potency result in test [1], in [2], in test [3], in [5], in [6] and in [7] was “inactive” throughout. In addition, the Potency entry in test [8], in test [9], in [10], in test [11], in test [12] and in [13] was “inactive” throughout. Also, the Potency entry in [14], in test [16], in test [17] and in [19] was “inactive” each time. Also, the outcome in test [4], in test [15], in [20] and in [18] was inactive.
On to `C=C(C)CC[C@H](Cc1c(O)cc(O)c2c1O[C@H](c1ccc(O)cc1O)CC2=O)C(=C)C`, for which the Potency entry in [1], in [2], in [3], in [5], in [6] and in [7] was “inactive” in each case. The Potency entry in test [8], in test [9], in test [10], in test [11], in test [12] and in [13] was “inactive” each time. Besides, the Potency entry in test [14], in test [16], in [17] and in test [19] was “inactive” throughout. The molecule was called inactive in test [4], in test [15], in [20] and in test [18].
As to `CN1C(=O)[C@]23SS[C@@]1(C)C(=O)N2[C@H]1Nc2ccccc2[C@]1(c1c[nH]c2ccccc12)[C@@H]3O`, the Potency in [1] was 1.06 µM (active); in test [3], 0.941 µM (active); in test [5], 0.59 µM (active); in [6], 5.26 µM (active); in test [7] it was 0.469 µM (active); in [8], 5.26 µM (active). Also, the Potency in test [10] is 2.96 µM (active); in test [12], 3.7 µM (active); in test [13], 1.66 µM (active); in test [14], 10.5 µM (active); in test [16], 21.7 µM (active); in [17], 1.53 µM (active). Also, in test [19], the Potency was 2.4 µM (active). The Potency entry in [9] and in test [11] was “inactive” throughout. Moreover, the molecule was classed as inactive in test [15], in [20] and in [18].
On to `CCCCCC[C@H](CCCCC[C@@H](O)C(N)=O)OC(=O)[C@@H]1CC=CN1C(=O)c1ccccc1O`, for which the Potency result in [1], in [2], in test [3], in test [5], in test [6] and in test [7] was “inactive” in each case. Also, the Potency entry in test [8], in [9], in test [10], in [11], in test [12] and in [13] was “inactive” throughout. Besides, the Potency entry in test [14], in test [16], in test [17] and in [19] was “inactive” in each case. For the same molecule, the call in test [4], in test [15], in [20] and in test [18] was inactive.
